A short description of assay [1]: qHTS assay to identify aromatase inhibitors - cell viability counter screen (AID 743084).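 Also: cells stimulated with testosterone during compound exposure; nearly all actives have a fitted effect of over 55% in size.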 A general note: qHTS replaces the single test concentration by a dilution series.
Assay [2] deals with Aryl hydrocarbon receptor (Homo sapiens) (UniProt P35869). Nature of the assay: qHTS assay to identify small molecule that activate the aryl hydrocarbon receptor (AhR) signaling pathway (AID 743085). Also: nearly all actives have a fitted effect of over 15% in size. Also: potency is read from the fitted curve at half-maximal effect.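 As to activation: HG2L7.5c1 human HepG2 liver cells with stably integrated DRE-driven firefly reporter; series mostly up to about 70 µM.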 In a few lines:
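Cell line HG2L7.5c1 (human hepatoma, 20× DRE-luc). Plated, 5 h 37C, compound/DMSO added, 24 h 37C. CellTiter-Fluor 30 min 37C → fluorescence; then ONE-Glo 30 min RT → luminescence.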

Assay [3] in a line: qHTS assay to identify small molecule that activate the aryl hydrocarbon receptor (AhR) signaling pathway - cell viability counter screen (AID 743086).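 Also: HepG2 liver cells carrying the AhR DRE luciferase reporter; series mostly up to about 70 µM; nearly all actives have a fitted effect of over 45% in size.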 Put shortly:
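HepG2-AhR-luc (HG2L7.5c1) cells, 4000/well, were preincubated 5 h at 37C, exposed to compound in qHTS format for 24 hr at 37C, then given CellTiter-Fluor for 30 min; viability was read as fluorescence in the reporter wells.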

Assay [4] deals with Peroxisome proliferator-activated receptor gamma (Homo sapiens) (UniProt P37231). The assay is described as follows: qHTS assay to identify small molecule agonists of the peroxisome proliferator-activated receptor gamma (PPARg) signaling pathway (AID 743094; active = well fitted activation curve with a large enough effect in the signal ratio in the repeat runs, not every such curve was filed as active; the % refers to the signal ratio). In a few lines: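 Agonism was assessed in a beta-lactamase reporter system, HEK293H cells with a stably integrated UAS-bla construct under PPARg control; the 17 h treatment at 37C preceded a 1 h room-temperature FRET substrate read.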

A short description of assay [5]: qHTS assay to identify small molecule antagonists of the peroxisome proliferator-activated receptor gamma (PPARg) signaling pathway - cell viability counter screen (AID 743194). Also: nearly all actives have a fitted effect of over 55% in size. In a few lines:
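PPARg-UAS-bla HEK293H cells were plated, rested 5 h at 37 C, then treated with compounds plus rosiglitazone (50 nM final) for 17 h at 37 C; viability was then read by CellTiter-Glo luminescence after 30 min at room temperature.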

Assay [6] is described as follows: qHTS assay for small molecule agonists of the antioxidant response element (ARE) signaling pathway (AID 743202; active = well fitted activation curve with a large enough effect in the signal ratio in the repeat runs, not every such curve was filed as active; the % refers to the signal ratio; also: potency is read from the fitted curve at half-maximal effect). Put shortly:
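Following a 16 h, 37 C exposure of reporter HepG2 cells (ARE-driven beta-lactamase, 2,000 cells/well) to compounds, FRET substrate was applied for 2 h at room temperature and fluorescence intensity recorded.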

The nature of assay [7]: qHTS assay for small molecule agonists of the antioxidant response element (ARE) signaling pathway - cell viability counter screen (AID 743203; calls by dose curve; also: nearly all actives have a fitted effect of over 55% in size). Put shortly: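 ATP content via CellTiter-Glo luminescence served as the viability measure. Cells: ARE-bla HepG2, 2,000 per well. Exposure: 16 hrs, 37C/5% CO2.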
Assay [8] in a line: qHTS assay for small molecule activators of the heat shock response signaling pathway - cell viability counter screen (AID 743209). Also: nearly all actives have a fitted effect of over 50% in size. In a few lines:
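Compounds dissolved in DMSO were added to overnight-plated HSE-bla HeLa cells and left 5 h at 37 C. Cell viability was quantified by luminescence using CellTiter-Glo.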

Assay [9] is described as follows: qHTS assay for small molecule activators of the heat shock response signaling pathway (AID 743210; active = well fitted activation curve with a large enough effect in the signal ratio in the repeat runs, with a control signal flat, not every such curve was filed as active; the % refers to the signal ratio; also: series mostly up to about 63 µM). Put shortly:
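Heat shock element–beta-lactamase HeLa reporter cells; qHTS with compounds for 5 h at 37 C; detection by FRET substrate fluorescence after 2.5 h at RT.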

Assay [10] is described as follows: qHTS assay to identify small molecule agonists of the peroxisome proliferator-activated receptor delta (PPARd) signaling pathway - cell viability counter screen (AID 743211). Also: nearly all actives have a fitted effect of over 55% in size. In a few lines: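 HEK293H PPARd-bla, 3000 cells/well; 5 h preincubation 37C/5% CO2; cpd in DMSO, 17 h 37C; B/G FRET substrate 2 h RT; CellTiter-Glo 30 min RT, luminescence.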
The target of assay [11] is Peroxisome proliferator-activated receptor delta (Homo sapiens) (UniProt Q03181). The assay is described as follows: qHTS assay to identify small molecule agonists of the peroxisome proliferator-activated receptor delta (PPARd) signaling pathway (AID 743212; calls by dose curve). In a few lines:
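Beta-lactamase reporter read by fluorescence (LiveBLAzer B/G FRET, 2 h, room temperature). Test agents, in DMSO, incubated at 37 C with PPARd-bla HEK293H cells.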

Assay [12] is described as follows: qHTS assay to identify small molecule antagonists of the peroxisome proliferator-activated receptor delta (PPARd) signaling pathway - cell viability counter screen (AID 743213). Also: nearly all actives have a fitted effect of over 50% in size. Put shortly: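 In this counter screen, HEK293H cells carrying a UAS-beta-lactamase reporter are co-treated with test compounds and 300 nM L165041 (final) for 17 h at 37 C; cell viability is quantified by CellTiter-Glo luminescence.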

Assay [13] can be described thus: qHTS assay to identify small molecule antagonists of the farnesoid-X-receptor (FXR) signaling pathway - cell viability counter screen (AID 743221; active = well fitted cell-killing curve with a large enough effect in the repeat runs, not every such curve was filed as active; also: nearly all actives have a fitted effect of over 50% in size). In a few lines: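 Luminescence from CellTiter-Glo measures cytotoxicity in GeneBLAzer FXR-UAS-bla HEK 293T cells. Cells were exposed to compounds with 50 uM chenodeoxycholic acid (final) for 16 h at 37 C, in wells also used for the reporter readout.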

Assay [14] has as its target Vitamin D3 receptor (Homo sapiens) (UniProt P11473). The assay is described as follows: qHTS assay to identify small molecule agonists of the vitamin D receptor (VDR) signaling pathway (AID 743222; calls by dose curve). In a few lines: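 Tox21 cell reporter format: VDR-bla line, 16 h compound exposure in 5% CO2 at 37C, then fluorescence intensity after 2 h with LiveBLAzer B/G FRET substrate.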

The target is the same in assay [15]. Nature of the assay: qHTS assay to identify small molecule antagonists of the vitamin D receptor (VDR) signaling pathway (AID 743223; active = well fitted inhibition curve with a large enough effect in the signal ratio in the repeat runs, not every such curve was filed as active; the % refers to the signal ratio). Put shortly:
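Antagonist mode uses 1alpha,25-dihydroxyvitamin D3 at 3 nM final as stimulus. VDR-bla cells receive compounds in DMSO, incubate 16 h at 37C, then a beta-lactamase FRET substrate for 2 h at room temperature before fluorescence measurement.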

Assay [16] can be described thus: qHTS assay to identify small molecule agonists of the farnesoid-X-receptor (FXR) signaling pathway - cell viability counter screen (AID 743218). Also: nearly all actives have a fitted effect of over 45% in size. Put shortly:
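Quantitative HTS counter screen measuring ATP-based viability via CellTiter-Glo luminescence in HEK 293T cells carrying a UAS-driven beta-lactamase reporter, after 16 h compound exposure at 37 C.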

The target of assay [17] is Peroxisome proliferator-activated receptor delta (Homo sapiens) (UniProt Q03181). Nature of the assay: qHTS assay to identify small molecule antagonists of the peroxisome proliferator-activated receptor delta (PPARd) signaling pathway (AID 743215; active = well fitted inhibition curve with a large enough effect in the signal ratio in the repeat runs, not every such curve was filed as active; the % refers to the signal ratio;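 also: cells stimulated with agonist L165041 at 300 nM final during compound exposure; series mostly up to about 62 µM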). In a few lines:
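Here, a reporter line (HEK293H, beta-lactamase under a UAS) measures PPARd signaling. Compounds are tested against agonist L165041 at 300 nM final concentration over 17 h at 37 C, with fluorescence read after substrate.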

The target of assay [18] is Bile acid receptor (Homo sapiens) (UniProt Q96RI1). The assay is described as follows: qHTS assay to identify small molecule agonists of the farnesoid-X-receptor (FXR) signaling pathway (AID 743220; active = well fitted activation curve with a large enough effect in the signal ratio in the repeat runs, not every such curve was filed as active; the % refers to the signal ratio). In a few lines: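 FXR-UAS-bla HEK 293T cells carrying a UAS-driven beta-lactamase reporter were plated for 5 h at 37C/5% CO2, then exposed to DMSO-dissolved Tox21 10K compounds for 16 h at 37C. A LiveBLAzer B/G FRET substrate was loaded for 2 h at room temperature before fluorescence reading.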

Assay [19] has the same target. Nature of the assay: qHTS assay to identify small molecule antagonists of the farnesoid-X-receptor (FXR) signaling pathway (AID 743217; active = well fitted inhibition curve with a large enough effect in the signal ratio in the repeat runs, not every such curve was filed as active; the % refers to the signal ratio; also: potency is read from the fitted curve at half-maximal effect). Put shortly:
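Test compounds are pin-transferred onto FXR-bla HEK 293T cells, then chenodeoxycholic acid is added at 50 uM final. After 16 h at 37 °C, LiveBLAzer B/G substrate is applied for 2 h at room temperature and fluorescence read.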

Records with an inconclusive call do not appear. Calls of active or inactive are those of the source. Unless noted, calls follow the shape of the dose curve; as a rule, active = well fitted curve in the direction sought with a large enough effect in the repeat runs; inconclusive = weak or mixed curves; inactive = no such curve, though single readings can be large; an effect the other way counts as inactive or inconclusive.

Bile acid receptor (Homo sapiens), sequence (Q96RI1 whole entry, looked up): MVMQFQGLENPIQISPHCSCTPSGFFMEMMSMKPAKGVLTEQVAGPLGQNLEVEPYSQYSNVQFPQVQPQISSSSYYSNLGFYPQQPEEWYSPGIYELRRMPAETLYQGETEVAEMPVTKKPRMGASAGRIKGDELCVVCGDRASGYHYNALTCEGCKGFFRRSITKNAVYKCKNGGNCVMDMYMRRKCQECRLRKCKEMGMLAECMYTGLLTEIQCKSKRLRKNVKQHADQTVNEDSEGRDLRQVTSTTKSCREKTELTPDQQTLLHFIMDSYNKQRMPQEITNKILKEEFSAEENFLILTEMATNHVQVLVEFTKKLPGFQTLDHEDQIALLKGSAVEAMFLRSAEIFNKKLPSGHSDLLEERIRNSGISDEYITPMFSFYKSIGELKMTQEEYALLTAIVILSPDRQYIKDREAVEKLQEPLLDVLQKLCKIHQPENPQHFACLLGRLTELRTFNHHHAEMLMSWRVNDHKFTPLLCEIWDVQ
Peroxisome proliferator-activated receptor delta (Homo sapiens), sequence (Q03181 whole entry, looked up): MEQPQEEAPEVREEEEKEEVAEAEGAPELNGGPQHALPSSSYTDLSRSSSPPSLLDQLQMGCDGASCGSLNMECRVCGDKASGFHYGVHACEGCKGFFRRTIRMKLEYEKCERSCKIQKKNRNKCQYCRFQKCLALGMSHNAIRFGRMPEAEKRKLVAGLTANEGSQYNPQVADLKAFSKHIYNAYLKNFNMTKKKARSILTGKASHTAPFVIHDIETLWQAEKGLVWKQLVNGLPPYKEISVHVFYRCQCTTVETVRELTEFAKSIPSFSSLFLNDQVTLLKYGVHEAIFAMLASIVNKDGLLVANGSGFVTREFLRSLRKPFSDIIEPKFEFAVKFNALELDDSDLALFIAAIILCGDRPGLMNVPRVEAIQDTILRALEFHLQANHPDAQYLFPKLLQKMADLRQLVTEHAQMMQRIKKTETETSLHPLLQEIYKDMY
Aryl hydrocarbon receptor (Homo sapiens), sequence (P35869 whole entry, looked up): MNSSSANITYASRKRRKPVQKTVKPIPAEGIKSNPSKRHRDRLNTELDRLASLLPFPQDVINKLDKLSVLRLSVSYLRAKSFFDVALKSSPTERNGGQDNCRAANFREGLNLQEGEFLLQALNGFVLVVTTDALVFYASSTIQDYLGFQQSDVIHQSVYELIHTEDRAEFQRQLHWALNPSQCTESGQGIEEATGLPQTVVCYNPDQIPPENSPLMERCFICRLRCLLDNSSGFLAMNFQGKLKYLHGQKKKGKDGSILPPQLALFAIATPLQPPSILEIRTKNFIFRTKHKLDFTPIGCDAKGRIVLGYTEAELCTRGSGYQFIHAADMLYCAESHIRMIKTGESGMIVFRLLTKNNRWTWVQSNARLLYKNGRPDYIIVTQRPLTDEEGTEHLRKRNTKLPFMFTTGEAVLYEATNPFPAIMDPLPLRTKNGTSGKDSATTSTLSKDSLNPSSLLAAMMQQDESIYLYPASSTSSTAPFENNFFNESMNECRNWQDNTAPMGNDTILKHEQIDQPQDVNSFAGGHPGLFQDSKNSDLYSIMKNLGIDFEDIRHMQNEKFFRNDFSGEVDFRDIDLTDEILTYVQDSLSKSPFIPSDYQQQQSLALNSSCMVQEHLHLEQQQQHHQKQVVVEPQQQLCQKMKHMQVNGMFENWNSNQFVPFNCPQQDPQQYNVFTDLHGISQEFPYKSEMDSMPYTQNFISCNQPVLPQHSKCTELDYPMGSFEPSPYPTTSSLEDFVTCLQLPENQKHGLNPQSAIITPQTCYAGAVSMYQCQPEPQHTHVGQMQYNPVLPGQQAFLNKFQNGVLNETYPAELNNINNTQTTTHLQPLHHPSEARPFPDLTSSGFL
Vitamin D3 receptor (Homo sapiens), sequence (P11473 whole entry, looked up): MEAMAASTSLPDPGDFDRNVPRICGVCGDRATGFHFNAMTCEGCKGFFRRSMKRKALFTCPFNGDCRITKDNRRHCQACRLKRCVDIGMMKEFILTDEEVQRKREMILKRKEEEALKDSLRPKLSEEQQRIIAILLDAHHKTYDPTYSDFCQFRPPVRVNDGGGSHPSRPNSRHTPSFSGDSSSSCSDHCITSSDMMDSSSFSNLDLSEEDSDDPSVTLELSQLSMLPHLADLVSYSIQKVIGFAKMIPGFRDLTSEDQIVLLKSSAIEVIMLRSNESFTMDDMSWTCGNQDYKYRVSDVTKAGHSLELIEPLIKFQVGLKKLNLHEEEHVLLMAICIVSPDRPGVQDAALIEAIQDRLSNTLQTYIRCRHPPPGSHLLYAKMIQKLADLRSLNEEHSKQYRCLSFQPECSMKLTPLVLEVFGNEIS
Peroxisome proliferator-activated receptor gamma (Homo sapiens), sequence (P37231 whole entry, looked up): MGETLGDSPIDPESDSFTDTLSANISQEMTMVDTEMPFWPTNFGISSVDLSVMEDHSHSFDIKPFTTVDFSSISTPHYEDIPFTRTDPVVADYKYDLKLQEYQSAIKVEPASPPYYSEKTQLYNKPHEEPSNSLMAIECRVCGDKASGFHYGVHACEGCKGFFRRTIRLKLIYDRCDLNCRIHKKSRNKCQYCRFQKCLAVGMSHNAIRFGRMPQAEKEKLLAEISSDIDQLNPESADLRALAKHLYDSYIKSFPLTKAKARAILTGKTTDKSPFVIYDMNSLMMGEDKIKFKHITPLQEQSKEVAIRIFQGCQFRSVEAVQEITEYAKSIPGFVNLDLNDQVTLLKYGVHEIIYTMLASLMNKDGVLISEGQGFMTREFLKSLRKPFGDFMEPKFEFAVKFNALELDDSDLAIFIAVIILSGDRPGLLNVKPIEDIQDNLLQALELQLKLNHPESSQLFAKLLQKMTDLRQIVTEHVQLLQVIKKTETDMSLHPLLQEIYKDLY

In the case of `CC(C)=O`, the Potency entry in assay [1], in [2], in [3] and in assay [6] was “inactive” in each case. The molecule was called inactive in [4], in assay [5], in [7], in assay [8], in assay [9] and in assay [10]. The outcome in assay [11], in [12], in assay [13], in assay [14] and in assay [15] was inactive.
Regarding `CCO[Si](CCCS)(OCC)OCC`, the Potency entry in [1], in assay [2], in [3], in assay [6] and in [16] was “inactive” each time. The molecule was classed as inactive in [4], in assay [5], in assay [7], in assay [8], in [9] and in assay [10]. The outcome in assay [11], in [12] and in [13] was inactive.
As for `Nc1cccc(O)c1`, the Potency entry in [1], in assay [3], in [6], in assay [16] and in assay [18] was “inactive” throughout. For the same molecule, the Potency in [2] was 35.4 µM (active). For the same molecule, the molecule was called inactive in assay [4], in assay [5], in assay [7], in [10], in assay [12] and in [17]. In addition, the outcome in [13], in assay [14] and in assay [15] was inactive.
Turning to `Cc1cccc2nccnc12`, the Potency result in assay [1], in [2], in assay [3], in assay [6], in assay [19] and in [16] was “inactive” each time. Besides, in [18], the Potency entry was “inactive”. Also, the molecule was classed as inactive in assay [4], in [5], in assay [7], in [8], in assay [9] and in [10]. Besides, the molecule was called inactive in [12], in assay [17], in [13] and in [15].
For the molecule `Cc1ccsc1/C=C/C1=NCCCN1C`, the Potency result in assay [1], in [2], in assay [3], in [19] and in assay [18] was “inactive” each time. The molecule was classed as inactive in [4], in [5], in assay [7], in assay [8], in assay [9] and in assay [10]. The molecule was classed as inactive in [11], in assay [12], in assay [17], in assay [13], in assay [14] and in [15].
For `CC[C@H](C)C(=O)O[C@H]1C[C@H](O)C=C2C=C[C@H](C)[C@H](CC[C@@H](O)C[C@@H](O)CC(=O)O)[C@H]21`, the Potency entry in [1], in [2], in assay [3] and in assay [16] was “inactive” throughout. In addition, the molecule was classed as inactive in assay [4], in [5], in [7], in [8], in assay [9] and in assay [10]. Further, the molecule was called inactive in assay [11], in [17] and in assay [13].
Regarding `CC(C)OC(=O)CCCCC(=O)OC(C)C`, the Potency result in [1], in assay [3], in assay [16] and in assay [18] was “inactive” each time. For the same molecule, the Potency in assay [2] was 54.6 µM (active); in [6], 30.7 µM (active); in assay [19], 24.6 µM (active). Besides, the molecule was classed as inactive in [4], in assay [5], in [7], in assay [8], in assay [9] and in assay [10]. Besides, the molecule was called inactive in assay [11], in assay [12], in assay [13] and in assay [15].
`O=C(OCC1(COC(=O)c2cccnc2)CCCC(COC(=O)c2cccnc2)(COC(=O)c2cccnc2)C1O)c1cccnc1`: the Potency result in assay [1], in assay [2], in assay [3], in assay [6] and in assay [16] was “inactive” each time. For the same molecule, the outcome in assay [4], in [5], in assay [7], in assay [8], in [9] and in assay [10] was inactive. The call in [12], in [17], in assay [13] and in assay [14] was inactive.

Values taken from PubChem BioAssay (Tox21).
